Most compounds without a hit are left out; they make up all but 2.8% or so of the library.
DAGLB inh: blocks human DAGLB lipase activity; Q8NCG7; HEK293T DAGLB membrane lysate, EnzChek fluorogenic substrate; inhibition, % at 5.17 µM; hit rate 0.059% among 340,000; AID 504411; in the data active = inhibition above about 34%
PAFAH1B3 FP inh: PAFAH1B3 (human) inhibition; Q15102; recombinant PAFAH1B3, FP-rhodamine probe, fluorescence polarization; inhibition, % at 3.39 µM; hit rate 0.28% among 340,000;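 active = inhibition above the screen-wide average of all tested compounds plus 3 SD, cut at about 25% in these data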
HTRA1 inh: inhibitors of human serine peptidase HTRA1 | Q92743 | hit rate 0.5% among 340,000 | AID 504803 | inhibition, % at 5.96 µM | recombinant HTRA1, FP-rhodamine activity-based probe, fluorescence polarization; in the data active = inhibition above about 36%
Target sequence (Q92743 whole entry, looked up): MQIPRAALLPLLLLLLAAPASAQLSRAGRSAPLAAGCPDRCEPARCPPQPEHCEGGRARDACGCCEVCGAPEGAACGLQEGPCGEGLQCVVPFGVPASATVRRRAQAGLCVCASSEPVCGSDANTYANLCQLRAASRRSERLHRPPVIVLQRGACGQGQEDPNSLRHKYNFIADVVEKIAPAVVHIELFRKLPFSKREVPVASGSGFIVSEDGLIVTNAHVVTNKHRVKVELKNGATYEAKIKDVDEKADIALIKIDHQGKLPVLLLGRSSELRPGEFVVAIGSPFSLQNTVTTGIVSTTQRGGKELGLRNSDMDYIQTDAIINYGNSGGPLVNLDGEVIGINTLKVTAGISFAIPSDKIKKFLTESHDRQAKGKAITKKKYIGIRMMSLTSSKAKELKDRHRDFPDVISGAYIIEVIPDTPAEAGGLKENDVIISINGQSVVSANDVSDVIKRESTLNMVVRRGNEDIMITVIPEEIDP
pPAFAH FP inh: pPAFAH (human) enzyme inhibition; recombinant pPAFAH, FP-rhodamine probe fluorescence polarization; inhibition, % at 3.39 µM; Q13093; AID 463082; hit rate 1.5% among 330,000;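 active = inhibition above the mean inhibition across the screen plus 3 SD, cut at about 25% in these data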;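 also: inhibitors block binding of the rhodamine activity-based probe so polarization drops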
PAFAH2 inh: PAFAH2 (human) inhibition | inhibition, % at 3.39 µM | recombinant PAFAH2, FP-rhodamine activity probe, fluorescence polarization | Q99487 | hit rate 0.99% among 340,000;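 active = inhibition above the mean over all tested compounds plus 3 SD, cut at about 30% in these data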;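 also: inhibitors block probe labeling of enzyme so polarization drops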
PAFAH1B2 FP inh: inhibitors of human PAFAH1B2 | P68402 | recombinant PAFAH1B2, FP-rhodamine activity probe, fluorescence polarization | inhibition, % at 3.39 µM | hit rate 1.2% among 340,000 | AID 492953;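 active = inhibition above the mean of all tested compounds plus 3 SD, cut at about 24% in these data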
PAFAH2 FP conf: confirmation of human PAFAH2 inhibitors; shares compounds with PAFAH2 inh; recombinant PAFAH2, FP-rhodamine activity probe, fluorescence polarization; inhibition, % at 3.39 µM; hit rate 65% among 2,300; AID 493030;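 active = mean inhibition over three repeats above a set limit taken from the earlier primary screen, cut at about 30% in these data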;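 also: inhibitor blocks binding of rhodamine activity probe so polarization falls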
Hits are given with their value; . = inactive; / = no result given.

SMILES	DAGLB inh	PAFAH1B3 FP inh	HTRA1 inh	pPAFAH FP inh	PAFAH2 inh	PAFAH1B2 FP inh	PAFAH2 FP conf
O=[N+]([O-])c1ccc(SCCc2ccncc2)cc1	.	.	.	.	34.4	.	.
O=C(/C=C/c1ccco1)OCc1nnc(-c2ccccc2)o1	.	.	.	.	68	.	55
CCOc1ccc(C(=O)OCC(=O)Nc2cccc(S(=O)(=O)N3CCCC3)c2)cc1	.	.	.	.	68	.	57
O=C(COC(=O)c1n[nH]c2ccccc12)Nc1ccccc1	.	.	.	.	76	.	67
CCn1c2ccccc2c2cc(/C=N/NC(=O)c3ccc(O)cc3)ccc21	.	.	.	.	.	.	/
CC1CC1C(=O)OCC(=O)NCc1ccccc1Cl (stereo not given)	.	.	.	.	68	.	56
COc1ccc(CN=Cc2c(C(=O)O)[nH]c3ccccc23)cc1	.	.	.	.	.	.	/
COc1cc(C=c2c3ccccc3n3c2cc(-c2ccccc2)[n+]3C)cc(OC)c1OC	.	.	.	/	55	.	.
C=C1CCC[C@]2(C)C[C@H]3OC(=O)C(CNC(C)CC)[C@H]3CC12 (stereo not given in full)	.	.	.	.	.	.	/
O=S(=O)(NC(CO)Cc1ccccc1)c1cc(Cl)ccc1F (stereo not given)	.	.	.	/	.	.	/
O=C(CNS(=O)(=O)c1ccc(Br)cc1)NCc1ccncc1	.	.	.	.	.	.	/
COc1ccccc1C/C(N)=N/OC(=O)c1cccs1	.	.	.	.	81	.	75
CCC(C)c1ccc(NC(=O)COC(=O)C2=COCCO2)cc1 (stereo not given)	.	.	.	.	69	.	58
COc1ccccc1C(=O)Nc1ccc(OCC(=O)N2CCCCC2C)cc1 (stereo not given)	.	.	.	.	.	.	/
COc1cc(/C=C/C(=O)OCC(=O)Nc2ccc(Cl)cn2)ccc1O	.	.	.	.	64	.	66
O=C(OCc1ccc(Br)cc1)c1cc([N+](=O)[O-])ccc1N1CCOCC1	.	/	.	/	/	/	/
Cc1c(N=Nc2c(-c3ccc([N+](=O)[O-])cc3)[nH]n(C(N)=S)c2=O)cccc1[N+](=O)[O-]	.	.	.	/	55.4	.	36.4
O=S(=O)(/N=C(/Nc1cccc2ccccc12)c1ccccc1)c1ccc(F)cc1	.	.	.	.	.	.	/
COc1ccc(CN(C)C(=O)Cn2cnc3c(NCc4ccccc4)ncnc32)cc1OC	.	.	.	.	.	.	/
O=C(COC(=O)c1cccc(N2C(=O)c3ccccc3C2=O)c1)Nc1ccccc1	.	.	.	.	70	.	71
Cc1cc2c(=O)n(C)c(SCC(=O)Nc3ccccc3C)nc2s1	.	.	.	.	.	.	/
S=c1[nH]nc(Cc2ccccc2)n1-c1ccccc1	.	.	.	.	.	.	/
O=C1OC(/C(=C\Nc2ccc(F)cc2F)[N+](=O)[O-])c2ccccc21 (stereo not given)	.	.	.	.	.	.	/
Cc1ccc(NC(=O)COC(=O)C2=COCCO2)cc1	.	.	.	.	47	.	39
Cc1ccc(C(=O)OCc2nnc(-c3ccccc3)o2)cc1S(=O)(=O)N1CCOCC1	.	.	.	.	61	.	47
SMILES	DAGLB inh	PAFAH1B3 FP inh	HTRA1 inh	pPAFAH FP inh	PAFAH2 inh	PAFAH1B2 FP inh	PAFAH2 FP conf
Cc1noc(C)c1COc1ccc(C(=O)OCC(=O)Nc2ccc3c(c2)OCO3)cc1	.	.	.	.	79.9	.	86.5
Cc1cc(=O)n2[nH]c(SCc3c(F)cccc3Cl)nc2n1	.	.	.	.	.	.	/
CC(C)CNC(=O)COC(=O)c1cccc(S(=O)(=O)NCC(F)(F)F)c1	.	.	.	.	31	.	.
O=C(COC(=O)c1ccc2ncsc2c1)NCc1ccc(Cl)cc1	.	.	.	.	39	.	.
Cc1sc2ncnc(SCC(=O)Nc3ncccc3O)c2c1C	.	.	.	.	65.6	.	52.9
CCOc1ccc2oc(C(=O)OCC(=O)NCC3CCCO3)c(C)c2c1 (stereo not given)	.	.	.	/	.	.	/
CCCCNC(=O)c1onc(CSc2ccccc2C)c1C(=O)O	.	.	.	.	30.1	.	35.2
O=C(COC(=O)c1ccc(NC(=O)C2CC=CCC2C(=O)O)cc1)c1ccccc1 (stereo not given)	.	.	.	.	31.5	.	31.3
O=C(COC(=O)/C=C/c1ccccc1)Nc1ccc2c(c1)OCCO2	.	.	.	.	68.8	.	55.7
Cc1cccc(NC(=O)CN2CCN(C(=O)C3CCCO3)CC2)c1C (stereo not given)	.	.	.	.	.	.	/
O=C(Nc1ccc(Oc2ccc(NC(=O)Nc3ccccc3Cl)cc2)cc1)Nc1ccccc1Cl	.	.	.	.	55.2	.	.
O=C(COC(=O)c1ccc2ncsc2c1)Nc1ccc(OC(F)(F)F)cc1	.	.	.	.	73.4	.	69.5
Cc1cccc(OCCOC(=O)c2ccc(F)c(S(=O)(=O)N3CCOCC3)c2)c1	.	.	.	.	.	.	/
O=C(CN1CCN(S(=O)(=O)c2ccc3c(c2)OCCO3)CC1)Nc1cccc(F)c1	.	.	.	/	.	.	/
CNC(=O)COC(=O)/C=C/c1cccs1	.	.	.	.	.	.	/
COc1ccc(C(=O)O/N=C(\N)Cc2ccc(Cl)cc2)cc1OC	.	.	.	.	74.3	.	78.3
O=C(O)COc1ccccc1/C=N/NC(=O)CSc1nnc(SCc2cccc3ccccc23)s1	.	.	.	.	.	.	/
CCOc1ccc(C(=O)OCC(=O)Nc2cc(C)on2)cc1OCC	.	.	.	.	77	.	63
CCN1CCN(c2ccc(NC(=O)COc3ccccc3Cl)cc2)CC1	.	.	.	.	.	.	/
C/C(CC(=O)Nc1ccc(N(C)C)cc1)=N\NC(=O)c1ccc(F)cc1	.	.	.	.	.	.	/
Cc1ccc(S(=O)(=O)/N=C2\C=C(NS(=O)(=O)c3ccccc3)C(=O)c3ccccc32)c(C)c1	.	.	.	/	.	.	/
CC(=O)Nc1sc(C)c(C)c1C(=O)OCC(=O)N(CCC#N)c1cc(C)cc(C)c1	.	.	.	/	.	.	/
O=C(NCCc1ccc(Cl)cc1)C1CCC(=O)N(C2CCCCCC2)C1 (stereo not given)	.	.	.	.	.	.	/
O=C(COC(=O)C1CC1)Nc1c(Cl)cccc1C(F)(F)F	.	.	.	.	37.6	.	.
C[C@H]1Cn2cnc(C(=O)Nc3ccccc3)c2C(=O)N1	.	/	.	/	/	/	/
C/C=C/C(=O)OCC(=O)Nc1cccc(F)c1	.	.	.	.	78.0	.	64.9
O=C(OCC(=O)C12CC3CC(CC(C3)C1)C2)c1cccnc1Cl	.	.	.	.	47	.	37
CC(=O)c1ccc(S(=O)(=O)N2CCN(C(=O)c3ccc(-n4nc(C)c(Cl)c4C)cc3)CC2)cc1	.	.	.	.	49.5	.	43.0
CC[C@H](C)[C@@H]1NC(=O)c2cc([N+](=O)[O-])cc(I)c2SC[C@@H](C(N)=O)NC(=O)[C@H](CCCCN)NC1=O	/	/	/	.	/	/	/
Cc1ccc(N(C(=O)c2csnn2)C(C(=O)NC2CCCCC2)c2cccnc2)c(C)c1 (stereo not given)	.	.	.	.	.	.	/

Assay outcomes from PubChem.
